High-throughput results: PubChem, several laboratories
Shown are actives, neighbours in structure and some others; about 4.4% of the full set was active somewhere.
TIM10 inh – TIM10 yeast growth inhibition. S. cerevisiae TIM10 strain growth, BacTiter-Glo luminescence, 24 h. inhibition, % at 10 µM. 330,000 tested, 1.4% active;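 active = inhibition of 40% or more at the single tested concentration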;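 note: wild-type TIM10 isogenic control strain grown at permissive 25 °C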
PfHsp90 set2 – reduces growth (ATP signal) of yeast expressing P. falciparum Hsp90; AID 504621; 310,000 tested, 0.32% active; inhibition, % at 9.4 µM; S. cerevisiae expressing PfHsp90, BacTiter-Glo ATP, 48 h; yeast lacking PDR1 and PDR3 efflux regulators;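 active = every replicate shows inhibition above about 80%, whatever the replicate mean, limit read from the data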;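 note: 0% = DMSO neutral controls and 100% = 20 µM radicicol positive controls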
SKKanGAS inh – inhibitors of SKKanGAS S. pyogenes growth in kanamycin (SK-promoter or general growth effect); BacTiter-Glo, 6 h; inhibition, % at 7.5 µM; 300,000 tested, 1.3% active; AID 1662;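 active = mean replicate score, as percent of positive control median, at least 50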;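 note: strain carries kanamycin resistance gene driven by streptokinase promoter and grows in 40 µg/ml kanamycin; loss of luminescence reflects streptokinase promoter inhibition or plain growth inhibition; 0% = median of DMSO wells and 100% = positive control at its reference dose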
tim10-1 inh – growth inhibitors of tim10-1 mutant yeast | S. cerevisiae tim10-1 ts strain growth, BacTiter-Glo, 24 h | inhibition, % at 20 µM | 330,000 tested, 2.2% active;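 active = inhibition of at least 40%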;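 note: mutant grown at 25 °C; 0% = DMSO wells with yeast and 100% = wells holding no yeast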
tim23-1 inh – growth inhibitors of tim23-1 mutant yeast. AID 463212. 330,000 tested, 1.3% active. inhibition, % at 20 µM. S. cerevisiae tim23-1 growth, BacTiter-Glo luminescence, 24 h;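 active = growth inhibition of the mutant yeast at or above 50%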;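 note: temperature-sensitive mutant grown at 25 °C; plate controls were DMSO-treated mutant yeast for no effect and medium wells lacking yeast for full effect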
tim23-1 confirm – confirmation of tim23-1 mutant yeast growth inhibitors | shares compounds with tim23-1 inh | S. cerevisiae tim23-1 growth, BacTiter-Glo luminescence, 24 h | 4,400 tested, 83% active | inhibition, % at 20 µM;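 active = inhibition above about 39% in either of two replicate wells at 20 µM, limit read from the data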;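 note: temperature-sensitive tim23-1 mutant grown at 25 °C; 0% = DMSO wells with yeast and 100% = medium wells without yeast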
The depositor's hits bear a star.

What do the screens show for `COC(=O)N/N=C/c1ccc(-c2cc(Cl)cc(Cl)c2)o1`?
TIM10 inh: 34.5; PfHsp90 set2: -43.1; SKKanGAS inh: -2.7; tim10-1 inh: 33.9; tim23-1 inh: 57.5*; tim23-1 confirm: 62.2*

What do the screens show for `Cn1c(Cl)c(/C=N/OC(=O)c2ccccc2Cl)c2ccccc21`?
TIM10 inh: -2.8; PfHsp90 set2: -17.5; SKKanGAS inh: -9.7; tim10-1 inh: 10.0; tim23-1 inh: 11.2

How did COCCNC(=O)/C(C#N)=C/c1ccc(OCc2ccc(F)cc2)cc1 do in these assays?
TIM10 inh: 32.8; PfHsp90 set2: -7.8; SKKanGAS inh: 2.1; tim10-1 inh: 14.1; tim23-1 inh: 55.7*; tim23-1 confirm: 48.1*

What do the screens show for `O=C(NCCN1C(=O)S/C(=C\c2cccc(Cl)c2Cl)C1=O)C1=COCCO1`?
TIM10 inh: -106.1; PfHsp90 set2: -22.3; SKKanGAS inh: -6.7; tim10-1 inh: 24.8; tim23-1 inh: 54.8*; tim23-1 confirm: 35.3

How did O=C(CCC1CCCCC1)Nc1cccnc1 do in these assays?
TIM10 inh: 26.9; PfHsp90 set2: -5.3; SKKanGAS inh: 7.7; tim10-1 inh: 23.0; tim23-1 inh: 15.0

What do the screens show for `O=c1cc(-c2ccccc2Cl)oc2c(NS(=O)(=O)c3cc(Cl)cc(Cl)c3O)ccc(O)c12`?
TIM10 inh: 27.2; SKKanGAS inh: 109.1*; tim10-1 inh: 4.3; tim23-1 inh: 51.9*; tim23-1 confirm: -222.4

What do the screens show for `O=C(Nc1cccc(Cl)c1)C1CCCN(C2=NS(=O)(=O)c3ccccc32)C1` (stereo unspecified)?
TIM10 inh: 0.2; tim10-1 inh: -7.5; tim23-1 inh: 3.6

What do the screens show for `CC(C)[C@H]1COCCS(=O)(=O)N1Cc1ccccc1-c1ccccc1`?
TIM10 inh: -1.0; PfHsp90 set2: 10.4; tim10-1 inh: 13.6; tim23-1 inh: 43.4

Results for COC1OC2COC(c3ccccc3)OC2C2OC12 (stereo unspecified) ?
PfHsp90 set2: 31.2

Results for CC(C)(C)C(=O)Nc1ccc(/C=C/C(=O)c2ccco2)cc1 ?
TIM10 inh: 37.0; PfHsp90 set2: 4.3; SKKanGAS inh: 7.2; tim10-1 inh: 37.8; tim23-1 inh: 51.5*; tim23-1 confirm: 44.7*

How did O=C(Nc1nc(-c2cccs2)c(-c2ccccc2)s1)c1ccco1 do in these assays?
TIM10 inh: 36.0; PfHsp90 set2: -25.7; SKKanGAS inh: 51.8*; tim10-1 inh: 25.6; tim23-1 inh: 55.3*; tim23-1 confirm: 62.4*

How did CCCN1CCN(C(=O)c2cccc3c2C(=O)N(CCOC)C3)CC1 do in these assays?
TIM10 inh: -4.0; PfHsp90 set2: 8.7; SKKanGAS inh: -4.7; tim10-1 inh: 2.6; tim23-1 inh: 95.9*; tim23-1 confirm: 14.0

How did O=C(NC1CC1)c1ccc(NC(=O)C2CCC2)cc1 do in these assays?
PfHsp90 set2: -10.2

How did CCOc1ccccc1C(=O)NC(C(=O)NCCc1ccccn1)C(C)C (stereo unspecified) do in these assays?
TIM10 inh: -4.1; tim10-1 inh: 3.1; tim23-1 inh: 3.0

How did CN(C)CCOc1ccc(-c2c(-c3ccsc3)sc3ccccc23)cc1 do in these assays?
TIM10 inh: 13.6; PfHsp90 set2: 23.7; tim10-1 inh: 25.1; tim23-1 inh: 76.4*; tim23-1 confirm: 56.9*

What do the screens show for `CC12CCC(C(=O)NCCCN3CCOCC3)(C(Br)C1=O)C2(C)C` (stereo unspecified)?
TIM10 inh: -6.7; PfHsp90 set2: 0.2; SKKanGAS inh: -2.1; tim10-1 inh: -7.9; tim23-1 inh: 94.8*; tim23-1 confirm: 1.3

Results for COc1ccc(/C=N/NC(=O)c2cccs2)c2ccccc12 ?
TIM10 inh: 27.3; PfHsp90 set2: 2.7; SKKanGAS inh: -10.6; tim10-1 inh: -5.1; tim23-1 inh: 56.4*; tim23-1 confirm: 50.6*

Results for COC(=O)c1cc(C(=O)NCC2CCCCC2)cc([N+](=O)[O-])c1 ?
TIM10 inh: 8.2; PfHsp90 set2: -27.1; SKKanGAS inh: 1.7; tim10-1 inh: -10.6; tim23-1 inh: 26.0

How did O=C1[C@@H](Oc2ccccc2)[C@@H](c2ccccc2)N1c1ccccc1 do in these assays?
TIM10 inh: 0.6; PfHsp90 set2: -20.1; tim10-1 inh: 18.2; tim23-1 inh: 33.7
